# According to PubChem BioAssay AID777 (Sanford-Burnham Center for Chemical Genomics, 2007):
# The whole screen tested about 96,000 compounds, of which about 19,000 (20%) were called active.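 How the source made its calls: active means blocking of liver enzyme CYP2C9 beyond about 50% at 5 µM (limit read from the data); inactive means the rest.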 The list is a sample of the results.
# Biological target: Cytochrome P450 2C9 (Homo sapiens) (UniProt P11712)
# Assay: blockers of cytochrome P450 2C9 activity – biochemical, luminescence, ADME assay, primary screen (AID 777)
# Conditions: CYP2C9 Supersomes, luciferin-H conversion, at 5 µM, hits give high values
# Cytochrome P450 2C9 (Homo sapiens), sequence (P11712 whole entry, looked up): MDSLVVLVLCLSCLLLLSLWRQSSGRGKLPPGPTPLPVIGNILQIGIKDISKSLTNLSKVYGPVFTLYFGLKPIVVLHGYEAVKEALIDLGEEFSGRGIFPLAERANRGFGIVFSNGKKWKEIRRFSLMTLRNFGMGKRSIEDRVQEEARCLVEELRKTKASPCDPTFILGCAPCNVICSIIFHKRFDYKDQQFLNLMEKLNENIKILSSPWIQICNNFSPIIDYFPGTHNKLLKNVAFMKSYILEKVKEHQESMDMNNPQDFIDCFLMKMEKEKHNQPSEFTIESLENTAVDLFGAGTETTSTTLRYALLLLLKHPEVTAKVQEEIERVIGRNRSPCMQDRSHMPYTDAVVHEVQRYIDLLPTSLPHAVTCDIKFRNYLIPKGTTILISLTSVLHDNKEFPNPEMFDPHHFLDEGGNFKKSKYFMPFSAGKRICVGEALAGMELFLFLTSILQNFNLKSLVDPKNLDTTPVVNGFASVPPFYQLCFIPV
row,SMILES,inhibition
1,CC1CCN(C(NC(=O)c2ccco2)C(=O)c2ccccc2)CC1 (centres undefined),71.6% (active)
2,CC(C)(C)C(=O)Nc1ccc(C(=O)N/N=C/c2ccccc2OC(=O)c2ccc(Cl)cc2Cl)cc1,21.5% (inactive)
3,N#Cc1c(NC(=O)CSc2nc3ccccc3c(=O)n2Cc2ccco2)sc2c1CCCC2,3.9% (inactive)
4,CC1=CC(=O)C=CC1(C)C(Cl)(Cl)Cl (centres undefined),-5.7% (inactive)
5,CC1=C(C(=O)Nc2ccccc2)C(c2ccco2)C(C#N)=C(SCC(N)=O)N1 (centres undefined),5.8% (inactive)
6,Cc1cc(C)cc(N(CC(=O)Nc2c(C)n(C)n(-c3ccccc3)c2=O)S(C)(=O)=O)c1,16.3% (inactive)
7,O=C(CCCN1C(=O)c2ccccc2C1=O)Oc1ccc(Cl)cc1,19.8% (inactive)
8,CCOC(=O)N1CCN(c2c(NCCCN3CCCC(C)C3)c(=O)c2=O)CC1 (centres undefined),18.1% (inactive)
9,O=C(Nc1nccs1)C1CCCN1S(=O)(=O)c1cccc2cccnc12 (centres undefined),53.9% (active)
10,Cc1cc(C)c(OCC(=O)N/N=C/c2ccco2)c(C)c1,-17.6% (inactive)
11,CC(=NCc1ccco1)c1c(C(F)(F)F)[nH]n(-c2nc3ccccc3s2)c1=O,64.2% (active)
12,Cc1nnc(SCC(=O)NC2CCCC2)s1,11.5% (inactive)
13,COc1ccc(OCCCON2C(=O)c3ccccc3C2=O)cc1,7.6% (inactive)
14,Cc1ncc(CC(=O)n2cc(C(=O)c3cc(Cl)ccc3O)cn2)s1,81.1% (active)
15,Cc1ccc2nc(SC(C)C(=O)NCc3ccco3)[nH]c2c1 (centres undefined),44.2% (inactive)
16,C=CCOC(=O)C1=C(C)NC(C)=C(C(=O)OCC=C)C1c1cccs1,96.8% (active)
17,c1cnc(Nc2nc(-c3ccc4ccccc4c3)cs2)nc1,-3.5% (inactive)
18,COc1ccc2c(c1)cc1n2CCN=C1NN,42.7% (inactive)
19,CNS(=O)(=O)c1cnccc1N1CCN(c2cccc(C)c2)CC1,57.7% (active)
20,Cc1nnc(SCC(N)=O)n1CC1CCCO1 (centres undefined),0.5% (inactive)
21,CCc1nnc(NS(=O)(=O)c2ccc(NS(=O)(=O)c3ccccc3)cc2)s1,77.5% (active)
22,COc1ccc(OCCCC(=O)Nc2nnc(C3CCCO3)s2)cc1 (centres undefined),45.3% (inactive)
23,COc1ccc(C2=Nc3cc(C)ccc3OC2)cc1,19.1% (inactive)
24,COc1cccc(N(CC(=O)Nc2cccc(N(C)S(C)(=O)=O)c2)S(C)(=O)=O)c1,57.7% (active)
25,CCCNC(=O)c1ccc(Cl)c(Cl)c1,-10.8% (inactive)

row,SMILES,inhibition
1,Cc1ccc(NC(=O)N2CCC(C(=O)NCc3ccc(F)cc3)CC2)cc1,34% (inactive)
2,O=C(NCCOc1ccccc1)c1ccccc1,-2.4% (inactive)
3,COc1ccc(Cl)cc1S(=O)(=O)Nc1cccc(C(=O)O)c1,14.1% (inactive)
4,N#Cc1ccc(-c2ccc(Cl)cc2)nc1Oc1ccc(F)cc1,6.8% (inactive)
5,COc1cccc(NC(=O)C(C)Oc2ccccc2)c1 (centres undefined),56.1% (active)
6,C=C(C)CSc1nnc(-c2ccc(C)cc2)n1N,1.1% (inactive)
7,COc1ccc(N(CC(=O)NC2CCCCCCC2)S(=O)(=O)c2c(C)nn(C)c2C)cc1,40.5% (inactive)
8,Cc1ccc(S(=O)(=O)c2c(COC(=O)c3cccc(Cl)c3)c(-c3ccccc3)nn2C)cc1,49.8% (inactive)
9,FC(F)(F)c1cc(-c2ccco2)nc(N2CCOCC2)n1,-16.1% (inactive)
10,O=C(NC1CCC(O)CC1)c1ccc(S(=O)(=O)NCc2ccco2)cc1 (centres undefined),5% (inactive)
11,Cc1ccc(/C=N\n2c(-c3ccccc3)n[nH]c2=S)s1,13.6% (inactive)
12,CN(CCc1ccccn1)S(=O)(=O)c1ccc2c3c(cccc13)C(=O)N2,70.5% (active)
13,CS(=O)(=O)Nc1cccc(C2=NN(S(=O)(=O)c3ccccc3)C(c3cccs3)C2)c1 (centres undefined),89.1% (active)
14,Cc1ccc(NC(=O)C2CCCN(S(=O)(=O)c3c(C)noc3C)C2)c(C)c1 (centres undefined),8.4% (inactive)
15,OCCN1CCOCCOCCN(CCO)CCN(CCO)CC1,12.8% (inactive)
16,CC1(C)Cc2c(C#N)c(SCc3nc4ccccc4[nH]3)nc(N3CCOCC3)c2CO1,96.2% (active)
17,Cc1ccc(C)c2[nH]c(=O)c(CCNC(=O)CC(C)C)cc12,30.9% (inactive)
18,Cc1cc2c(cc1C)N(C(=O)CN1C(=O)c3ccccc3C1=O)C(C)(C)c1ssc(=S)c1-2,78.2% (active)
19,CC(C)C(NC(=O)c1cccc(S(=O)(=O)N2CCOCC2)c1)C(=O)NCCc1ccccn1 (centres undefined),-17.7% (inactive)
20,Cc1c(Nc2nc3ccccc3nc2NS(=O)(=O)c2cccs2)c(=O)n(-c2ccccc2)n1C,47.6% (inactive)
21,O=C(NCc1ccco1)C1CCCN(S(=O)(=O)c2cnc[nH]2)C1 (centres undefined),27.3% (inactive)
22,Cn1c(=NC(=O)CSCC(=O)N2CCCCC2)sc2ccccc21,-39.3% (inactive)
23,O=C(Cn1ccc([N+](=O)[O-])n1)NCc1cccs1,-1.6% (inactive)
24,CCCN(CCC)CCNC(=O)c1cc2c(C)nc3ccccc3c2o1,8.6% (inactive)
25,O=C(COc1ccc(Cl)cc1)N1CCN(S(=O)(=O)c2ccc(Cl)cc2)CC1,0.1% (inactive)

row,SMILES,inhibition
1,Cc1ccc(C)c(NC(=O)CSc2nnc(Cc3cccn3C)n2-c2ccc(F)cc2)c1,19.9% (inactive)
2,Cc1csc(NC(=O)NC2(C(F)(F)F)Oc3ccccc3O2)n1,-6.5% (inactive)
3,O=S(=O)(NCc1ccccn1)c1ccc(Br)s1,-3.5% (inactive)
4,CS(=O)(=O)NCc1ccc(C(=O)NCc2ccccc2)cc1,-6.7% (inactive)
5,CCOC(=O)CN(C(=O)CN1CCOCC1)c1ccc(Br)cc1,5.6% (inactive)
6,COc1ccc(N2C(=O)CCC(C(=O)N(C)C3CCCCC3)C2c2ccc(OC)c(OC)c2)cc1 (centres undefined),10.7% (inactive)
7,Cn1c(C(=O)OC(C(=O)NC2CCCCC2)c2ccccn2)cc2sccc21 (centres undefined),-7.2% (inactive)
8,CCN1C(=O)/C(=C2\SC(N3CCCCC3)=NC2=O)c2ccccc21,-20.1% (inactive)
9,CC(=O)Nc1ccc(S(=O)(=O)NCCc2ccccc2)cc1,49.5% (inactive)
10,Cc1nc(NNC(=O)c2ccccc2)cc(-c2ccccc2)n1,62.7% (active)
11,C=CCn1c(-c2ccc3[nH]c(C)c(C)c3c2)n[nH]c1=S,31.1% (inactive)
12,COC(=O)Cn1c2ccc(C)cc2c2nc(C)sc21,22.4% (inactive)
13,CCOC(=O)C1CCN(C(=O)C2CCN(S(=O)(=O)CC)CC2)CC1,-14.3% (inactive)
14,C=C(Br)Cn1c(CCCC)nc2ccccc21,35% (inactive)
15,Cc1ccc(S/C(=N\S(=O)(=O)c2ccc(Cl)cc2)c2ccccc2)cc1,48.7% (inactive)
16,O=C1CSC(c2cccc(F)c2)N1c1ccccc1F (centres undefined),3% (inactive)
17,O=C(NC(=O)c1ccc(Cl)c(Cl)c1)OC1CCS(=O)(=O)C1 (centres undefined),-16.4% (inactive)
18,CCCCNc1nc2ccccc2nc1NS(=O)(=O)c1cccs1,32.1% (inactive)
19,Cc1cccc(NC(=O)CSc2nnc(CCCCCNC(=O)OC(C)(C)C)o2)c1C,67.6% (active)
20,O=C(CSc1nc2ccccc2o1)N1CCN(c2ccc(Cl)cc2)CC1,-11.9% (inactive)
21,COc1ccccc1C(=O)Oc1ccc(N2C(=O)CCC2=O)cc1,-113% (inactive)
22,CC1CCCN(c2ccc(C(=O)NCCc3ccccc3)cn2)C1 (centres undefined),80.7% (active)
23,Cc1cc(NC(=O)Cn2nc(C(F)(F)F)c3c2CCCC3)no1,14.9% (inactive)
24,COc1ccc2c(c1OC)C(=O)OC2c1c(O)nc(SC)n(-c2ccccc2)c1=O (centres undefined),-12.4% (inactive)
25,CC(=O)Nc1ccc(S(=O)(=O)Nc2ccc(N3CCOCC3)c(F)c2)cc1,50% (active)

row,SMILES,inhibition
1,N/C(=N\OC(=O)c1cc(-c2ccccc2)nc2ccccc12)c1ccncc1,97.7% (active)
2,Cn1c(=O)c2c(ncn2CC(COCc2ccccc2Cl)OCc2ccccc2Cl)n(C)c1=O (centres undefined),21.3% (inactive)
3,C=CCOc1cccc(CNn2cn[nH]c2=S)c1,-16.1% (inactive)
4,CCCc1[nH]nc2c1C(c1ccc(OC)c(Cn3nc(C)c(Br)c3C)c1)C(C#N)=C(N)O2 (centres undefined),11.8% (inactive)
5,O=C(c1cn(-c2ccccc2)nc1-c1cccnc1)N1CCCCC1,52.5% (active)
6,CCOC(=O)/C=c1\s/c(=C\c2ccccc2OC)c(=O)n1CC(=O)N1CCOCC1,2% (inactive)
7,COc1ccccc1Cn1c(=S)[nH]c2cc(C(=O)N3CCN(C)CC3)ccc2c1=O,-2.6% (inactive)
8,O=C(CC1CCCCC1)Nc1c2c(nn1-c1ccc(F)cc1)CS(=O)(=O)C2,-6.5% (inactive)
9,O=C(Nc1ccccc1C(=O)N1CCOCC1)C1CCC(=O)N1C1CCCC1 (centres undefined),-9.2% (inactive)
10,COc1ccc(-c2csc(N3CCN(Cc4ccc5c(c4)OCO5)CC3)n2)cc1,-14.4% (inactive)
11,OC(COc1cccc2ccccc12)CN1CCN(c2ccccn2)CC1 (centres undefined),19.3% (inactive)
12,CC(C)Cc1ccc(S(=O)(=O)N2CCN(C(=O)c3ccco3)CC2)cc1,17% (inactive)
13,O=C(CNC(=O)c1cc2c(s1)CCC2)Nc1ccccc1Br,30% (inactive)
14,C=C(C)Cn1c(C)cc(C)c(S(=O)(=O)c2ccccc2C)c1=O,36.5% (inactive)
15,Fc1ccc(N2N=C(c3cccs3)CC2c2ccco2)c(F)c1 (centres undefined),15.7% (inactive)
16,CC(C)[C@H](NC(=O)Nc1ccc(S(N)(=O)=O)cc1)C(=O)O,-7.3% (inactive)
17,Cc1cc(=O)oc2cc(NC(=O)C3CC(=O)N(Cc4ccccc4)C3)ccc12 (centres undefined),10.4% (inactive)
18,COc1ccc(N(CC(=O)NC(C)(C)C)C(=O)c2ccco2)cc1,9.6% (inactive)
19,CCOc1cccc(NC(=O)C2CCCN(S(=O)(=O)c3ccc(OC)cc3)C2)c1 (centres undefined),21.3% (inactive)
20,Cc1ccc(NC(=O)c2ccc(CSc3ncnc4nc[nH]c34)cc2)c(C)c1,-76.5% (inactive)
21,COc1ccc(S(=O)(=O)N2CCCC(C(=O)Nc3ccc(NC(=O)c4ccccn4)cc3)C2)cc1 (centres undefined),-18.5% (inactive)
22,Cc1cc(=O)cc(C)[nH]1,-13.9% (inactive)
23,c1ccc(CSc2nnc(-c3ccco3)n2Cc2ccccc2)cc1,31.7% (inactive)
24,O=C(Cc1ccc(S(=O)(=O)N2CCCC2)s1)NC1CCCCCC1,35.1% (inactive)
